Among all 310,000 compounds or so, about 14,000 (4.5%) showed an effect of 50% or more. The effect is printed as a negative number. Only a selection was taken, and strong results are over-represented in it overall.
target: human ether-à-go-go-related gene (hERG) potassium channel (human, UniProt Q12809); test: primary screen, population patch clamp on CHO cells stably expressing hERG; higher = less effect of the substance
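Further: peak tail current of the secondary pulse compared with the same well before compound.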

Chain of human ether-à-go-go-related gene (hERG) potassium channel (Q12809 whole entry, looked up): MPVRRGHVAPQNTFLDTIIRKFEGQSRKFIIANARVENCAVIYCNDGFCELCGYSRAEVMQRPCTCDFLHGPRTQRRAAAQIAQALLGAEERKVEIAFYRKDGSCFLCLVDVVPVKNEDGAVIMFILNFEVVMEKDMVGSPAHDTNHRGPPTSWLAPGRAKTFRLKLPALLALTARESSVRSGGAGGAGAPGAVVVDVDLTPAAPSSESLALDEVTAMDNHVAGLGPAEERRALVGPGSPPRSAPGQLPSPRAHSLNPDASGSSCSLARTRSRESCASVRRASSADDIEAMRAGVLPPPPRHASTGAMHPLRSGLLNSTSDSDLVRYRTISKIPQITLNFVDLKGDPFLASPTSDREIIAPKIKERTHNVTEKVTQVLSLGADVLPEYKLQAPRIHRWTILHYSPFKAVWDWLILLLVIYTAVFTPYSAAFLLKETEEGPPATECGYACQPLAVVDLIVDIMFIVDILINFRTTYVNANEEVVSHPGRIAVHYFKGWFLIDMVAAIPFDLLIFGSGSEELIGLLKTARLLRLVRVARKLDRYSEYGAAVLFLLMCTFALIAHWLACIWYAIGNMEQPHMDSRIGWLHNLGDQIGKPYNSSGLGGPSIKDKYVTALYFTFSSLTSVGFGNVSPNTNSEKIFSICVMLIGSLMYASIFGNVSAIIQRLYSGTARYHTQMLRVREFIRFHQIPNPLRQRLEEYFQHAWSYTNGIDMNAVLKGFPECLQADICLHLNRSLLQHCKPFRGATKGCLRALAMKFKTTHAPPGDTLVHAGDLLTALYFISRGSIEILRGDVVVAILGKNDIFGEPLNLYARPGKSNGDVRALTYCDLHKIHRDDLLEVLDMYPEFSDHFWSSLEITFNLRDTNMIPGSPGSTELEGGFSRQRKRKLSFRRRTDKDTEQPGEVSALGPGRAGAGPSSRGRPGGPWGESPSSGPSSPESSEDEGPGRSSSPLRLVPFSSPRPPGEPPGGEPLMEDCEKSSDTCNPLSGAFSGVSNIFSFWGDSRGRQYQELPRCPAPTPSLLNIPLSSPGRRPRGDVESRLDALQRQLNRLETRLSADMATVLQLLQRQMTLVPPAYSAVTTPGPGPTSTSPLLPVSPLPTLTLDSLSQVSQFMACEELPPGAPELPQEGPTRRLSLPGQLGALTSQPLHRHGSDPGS

First: Cc1ccccc1C(NC(N)=O)c1ccccc1 (stereo not shown)
Second: Cc1cccc(C)c1NC(=O)C(NC=O)c1ccccc1Cl (stereo not shown)
The “hERG current change (%, negative = inhibition) at 10uM” value of the first is lower: 0.289% for the first, 0.855% for the second.

First: COc1ccccc1-n1cnnc1SC1CCOC1=O (stereo not shown)
Second: CCOc1ccccc1N1CCN(C(=O)c2cn(CC3CCCCC3)nn2)CC1
The “hERG current change (%, negative = inhibition) at 10uM” value of the first is higher: 4.66% for the first, -9.95% for the second.

Compared with `S=C(CN1CCCC1=S)N1CCOCC1`, `O=C(COc1ccc(S(=O)(=O)N2CCCCC2)cc1)N1CCOCC1` is lower in “hERG current change (%, negative = inhibition) at 10uM” value: 17.3% for the first, 3.54% for the second.

First: CCOCCOC(=O)c1ccc(-n2cnc(C)n2)nc1
Second: CCOC(=O)C1(O)CC(C)=NN1C(=O)c1cccc(Br)c1 (stereo not shown)
The “hERG current change (%, negative = inhibition) at 10uM” value of the first is lower: 16.3% for the first, 25.9% for the second.

Going from `O=S(=O)(Nc1ccccc1N1CCOCC1)c1ccc(F)c(Cl)c1` to `O=C(N/C(=C\c1ccccc1)C(=O)N1CCOCC1)c1ccccc1Cl`, the “hERG current change (%, negative = inhibition) at 10uM” value rises from -18.6% to 0.479%.

First: CC1Cc2ccccc2N1c1ncnc2nc[nH]c12 (stereo not shown)
Second: Cc1cc(Oc2ccc(=O)n(C)n2)nc(SCc2ccccc2)n1
The “hERG current change (%, negative = inhibition) at 10uM” value of the first is lower: -6.58% for the first, 25.7% for the second.

First: CSc1nc2nc3c(c(=O)n2[nH]1)CN(Cc1ccccc1)CC3
Second: O=C(c1ccc(CN2CCc3ccccc3C2)cc1)N1CCCCC1
The “hERG current change (%, negative = inhibition) at 10uM” value of the first is lower: -20.5% for the first, -9.72% for the second.

First: CCc1ccc2c(c1)C(C)=CC(C)(C)N2
Second: CC1=CC(C)(C)Nc2ccc(C)cc21
The “hERG current change (%, negative = inhibition) at 10uM” value of the first is higher: 17% for the first, -58.1% for the second.

Compared with `CC1=CC(C)(C)Nc2ccc(Cc3ccc4c(c3)C(C)=CC(C)(C)N4)cc21`, `COc1ccc(CC(=O)Nc2ccc(-c3nnc(-c4ccc(C)cc4)o3)cc2)cc1` is higher in “hERG current change (%, negative = inhibition) at 10uM” value: 13.9% for the first, 19.1% for the second.

First: FC(F)Oc1ccc(-c2c[n+]3c(n2-c2ccccc2)CCCCC3)cc1
Second: COc1ccc(-c2c[n+]3c(n2-c2ccccc2)CCCCC3)cc1.[Br-]
The “hERG current change (%, negative = inhibition) at 10uM” value of the first is lower: -70.3% for the first, -18.6% for the second.

First: Cn1c(-c2ccccc2)c[n+]2c1CCCCC2.[Br-]
Second: CCOc1ccc(-n2c(-c3ccccc3)c[n+]3c2CCCCC3)cc1.[Br-]
The “hERG current change (%, negative = inhibition) at 10uM” value of the first is higher: -0.399% for the first, -67% for the second.

First: CCOc1ccc(-c2nnc(-c3ccccc3)n2-c2ccccc2)cc1
Second: CCOc1ccc(-n2c(-c3ccccc3)c[nH]c2=S)cc1
The “hERG current change (%, negative = inhibition) at 10uM” value of the first is lower: -18.8% for the first, 20.6% for the second.

Going from `CCOc1ccc(-c2c[n+]3c(n2-c2ccccc2)CCCCC3)cc1.[Br-]` to `CCOc1ccc(-n2c(-c3ccccc3)c[n+]3c2CCC3)cc1.[Br-]`, the “hERG current change (%, negative = inhibition) at 10uM” value rises from -64.7% to -54%.

Going from `CN(C)C(CNC(=O)c1cccs1)c1cccnc1` (stereo not shown) to `CCn1c(O)c(N=NC(=O)c2cccnc2)c2cc(Br)ccc21`, the “hERG current change (%, negative = inhibition) at 10uM” value falls from 18.7% to -2.17%.

First: CCOC(=O)c1cc2oc(C)cc2n1CC(=O)OC1CCCCC1
Second: CCOc1ccc(C(=O)NCCN2CCCCC2)c(OCC)c1
The “hERG current change (%, negative = inhibition) at 10uM” value of the first is higher: -5.5% for the first, -23.1% for the second.

Compared with `NNC(=O)c1ccc(Cl)cc1`, `S=c1[nH]nc(-c2ccc(Cl)cc2)n1/N=C/c1ccco1` is higher in “hERG current change (%, negative = inhibition) at 10uM” value: 2.74% for the first, 14.3% for the second.

First: C=CCN1N=C(/C=C/c2ccc(OC)cc2)CCC1=O
Second: COc1ccc(/C=C(/NC(=O)/C=C/c2ccccc2)C(=O)O)cc1
The “hERG current change (%, negative = inhibition) at 10uM” value of the first is lower: 6.48% for the first, 24.9% for the second.

Going from `C/C=C(\C)c1nnc(NC(=O)OCC)s1` to `COc1ccc(-c2nnc(SCC(=O)Nc3cc(C)on3)o2)cc1`, the “hERG current change (%, negative = inhibition) at 10uM” value rises from 8.46% to 14.4%.

Going from `Cc1c(NC=C(C#N)C#N)c(=O)n(-c2ccccc2)n1C` to `NNC(=O)Cn1nc(Cc2ccccc2)n(N)c1=O`, the “hERG current change (%, negative = inhibition) at 10uM” value falls from 35.5% to 8.22%.

First: O=C(/C=C/c1ccccc1)N/C(=C/c1ccccc1)C(=O)N1CCOCC1
Second: O=C(/C=C/c1ccccc1)N/C(=C/c1ccccc1)C(=O)N1CCCCC1
The “hERG current change (%, negative = inhibition) at 10uM” value of the first is lower: -58.8% for the first, -58.7% for the second.

Going from `CC(=O)N/C(=C\c1ccccc1)C(=O)N1CCOCC1` to `CC(=O)N/C(=C/c1ccccc1)C(=O)N1CCCCC1`, the “hERG current change (%, negative = inhibition) at 10uM” value falls from 20.1% to 10.3%.

Compared with `COc1ccc(/C=C(/NC(=O)/C=C/c2ccccc2)C(=O)N2CCOCC2)cc1`, `COc1ccc(C(=O)N/C(=C\c2ccccc2)C(=O)N2CCOCC2)cc1` is higher in “hERG current change (%, negative = inhibition) at 10uM” value: -71.2% for the first, -8.27% for the second.

Compared with `O=C(N/C(=C/c1ccccc1)C(=O)N1CCCCCC1)c1ccccc1`, `O=C(Nc1cccc(C(=O)N2CCCC2)c1)c1ccccc1` is higher in “hERG current change (%, negative = inhibition) at 10uM” value: -12.4% for the first, 2.2% for the second.

Compared with `COc1ccc(NC(=O)CCNS(=O)(=O)c2ccc3c(c2)c(=O)n(C)c(=O)n3C)cc1`, `Cc1ccc(S(=O)(=O)Nc2ccc3c(c2)nc(CN2CCCC2)n3C)cc1` is lower in “hERG current change (%, negative = inhibition) at 10uM” value: -2.03% for the first, -46.5% for the second.

Compared with `CC/C(=N\O)c1ccc(OC)c(OC)c1`, `CCOc1ccc(C(CC(=O)O)NS(=O)(=O)c2ccc(C)cc2)cc1OC` (stereo not shown) is lower in “hERG current change (%, negative = inhibition) at 10uM” value: 21.1% for the first, 10.3% for the second.

Compared with `COC(=O)c1ccc(/C=C/c2c(-c3ccc(OC)cc3)oc3ccccc23)cc1`, `CC(=O)c1ccc(-c2ccc(C(=O)N3CCN(c4ccc(F)cc4)CC3)o2)cc1` is lower in “hERG current change (%, negative = inhibition) at 10uM” value: 7.39% for the first, -16.7% for the second.

Going from `CCCCn1c(O)c(N=NC(=O)c2ccncc2)c2cc(Br)ccc21` to `CCCn1c(O)c(N=NC(=O)c2cccnc2)c2cc(Br)ccc21`, the “hERG current change (%, negative = inhibition) at 10uM” value rises from -68.1% to -3.7%.

Going from `O=C(NCc1ccco1)c1noc2c1CCCC2` to `O=C(c1ccc(Br)o1)N1CCN(c2ccc(F)cc2)CC1`, the “hERG current change (%, negative = inhibition) at 10uM” value falls from -3.59% to -45.6%.

First: CSc1nc2ccc(NS(=O)(=O)c3ccc(CNC(C)=O)cc3)cc2s1
Second: Cn1c(CN2CCCC2)nc2cc(NS(=O)(=O)c3ccc(Cl)cc3)ccc21
The “hERG current change (%, negative = inhibition) at 10uM” value of the first is higher: -0.24% for the first, -61.7% for the second.

Compared with `COc1ccc(-c2n[nH]c(=S)n2C2CCCCC2)cc1`, `COc1ccc(N2CCN(C(=O)c3cn(CC4CCCCC4)nn3)CC2)cc1` is lower in “hERG current change (%, negative = inhibition) at 10uM” value: 20.2% for the first, -14.3% for the second.

Going from `Cn1c(CN2CCCC2)nc2cc(NS(=O)(=O)c3ccccc3)ccc21` to `Cn1c(CN2CCCCC2)nc2cc(NS(=O)(=O)c3ccc(Cl)cc3)ccc21`, the “hERG current change (%, negative = inhibition) at 10uM” value falls from 1.49% to -62.5%.

Compared with `CC1CC(C)CN(C(=O)CNS(=O)(=O)c2ccc(Br)s2)C1` (stereo not shown), `COC(=O)c1ccccc1NC(=O)C1CCN(S(C)(=O)=O)CC1` is higher in “hERG current change (%, negative = inhibition) at 10uM” value: -1.92% for the first, 1.04% for the second.

First: O=C(c1cn(CC2CCCCC2)nn1)N1CCN(c2ccc(F)cc2)CC1
Second: CSc1ccccc1C(=O)N1CCN(c2ccc(F)cc2)CC1
The “hERG current change (%, negative = inhibition) at 10uM” value of the first is lower: -52.5% for the first, -17.5% for the second.

Compared with `O=C(c1cccc(C(=O)N2CCN(c3ccccc3)CC2)c1)N1CCN(c2ccccc2)CC1`, `O=C(c1ccccc1C(=O)N1CCN(c2ccccc2)CC1)N1CCN(c2ccccc2)CC1` is higher in “hERG current change (%, negative = inhibition) at 10uM” value: -41.7% for the first, -29.7% for the second.

First: O=C(c1ccc(N2CCN(C(=O)c3cccc(F)c3)CC2)cc1)c1cccc(F)c1
Second: O=C(c1ccc(N2CCN(C(=O)c3ccc(F)c(F)c3)CC2)cc1)c1cccc(F)c1
The “hERG current change (%, negative = inhibition) at 10uM” value of the first is higher: -12.5% for the first, -16.7% for the second.

Compared with `O=C(Nc1cccc(C(=O)N2CCN(c3cccc(Cl)c3)CC2)c1)c1ccccc1`, `O=C(Nc1cccc(C(=O)N2CCN(c3ccc(F)cc3)CC2)c1)c1ccccc1` is lower in “hERG current change (%, negative = inhibition) at 10uM” value: 4.69% for the first, -58.7% for the second.

Going from `O=C(c1ccc(N2CCN(C(=O)c3ccccc3)CC2)cc1)c1cccc(F)c1` to `O=C(c1ccccc1)c1ccc(C(=O)N2CCN(c3ccc(F)cc3)CC2)o1`, the “hERG current change (%, negative = inhibition) at 10uM” value falls from -74.5% to -78.4%.

Going from `O=C(c1cccc(C(=O)N2CCN(c3ccc(F)cc3)CC2)c1)N1CCN(c2ccc(F)cc2)CC1` to `O=C(c1ccccc1C(=O)N1CCN(c2ccc(F)cc2)CC1)N1CCN(c2ccc(F)cc2)CC1`, the “hERG current change (%, negative = inhibition) at 10uM” value falls from -72.5% to -73.8%.

Compared with `O=C(c1cccc(-c2ccc(O)cc2)c1)N1CCN(c2ccc(F)cc2)CC1`, `O=C(c1cccc(S(=O)(=O)NCc2ccccc2)c1)N1CCN(c2ccc(F)cc2)CC1` is lower in “hERG current change (%, negative = inhibition) at 10uM” value: 23.3% for the first, -58.1% for the second.

Compared with `CN(C1CCCCC1)S(=O)(=O)c1ccc(S(=O)(=O)N2CCN(C(=O)c3ccccc3F)CC2)cc1`, `CC(=O)N1CCN(C(=O)c2cccc(S(=O)(=O)NCc3ccccc3)c2)CC1` is higher in “hERG current change (%, negative = inhibition) at 10uM” value: -12.2% for the first, 5.5% for the second.

Going from `CCOC(=O)N1CCC(N2CC34C=CC(O3)C(C(=O)Nc3ccc(OCC)cc3)C4C2=O)CC1` (stereo not shown) to `O=C(COC(=O)/C=C/c1ccc(S(=O)(=O)N2CCOCC2)cc1)NC1CCCCCCC1`, the “hERG current change (%, negative = inhibition) at 10uM” value rises from -18.7% to 32.2%.

Going from `CC(OC(=O)CNC(=O)COc1ccccc1)C(=O)N(C)Cc1ccccc1` (stereo not shown) to `O=C(c1cccc(S(=O)(=O)NCc2ccccc2)c1)N1CCN(c2cccc(C(F)(F)F)c2)CC1`, the “hERG current change (%, negative = inhibition) at 10uM” value falls from 5.07% to -4.17%.

Compared with `CCO.N#CC1=C(N)Oc2c(oc(CO)cc2=O)C1c1ccccc1[N+](=O)[O-]` (stereo not shown), `O=C(c1ccc(CN2CCc3ccccc3C2)cc1)N1CCN(c2ccc(F)cc2)CC1` is lower in “hERG current change (%, negative = inhibition) at 10uM” value: -1.44% for the first, -68.6% for the second.

First: O=C(c1ccc(CN2CCc3ccccc3C2)cc1)N1CCN(c2ccccc2)CC1
Second: O=C1C(c2ccc(F)cc2)N(C2CCCCC2)C(=O)CN1C1CCCC1 (stereo not shown)
The “hERG current change (%, negative = inhibition) at 10uM” value of the first is lower: -46.3% for the first, -34.1% for the second.

Source: paper PMC4336329 (PLoS ONE, 2015)
